High-throughput results deposited in PubChem BioAssay by National Center for Advancing Translational Sciences (NCATS).
This is a sample that favours compounds with a hit; in the whole collection about 1.4% have one here.
Vif-A3G inh: blocks the Vif interaction with human APOBEC3G. HeLa A3G-eYFP + Vif (tagged APOBEC3G with the HIV-1 protein that degrades it), YFP fluorescence, overnight. Potency, µM (doses to about 46.1 µM), for inactives: top-dose activity, negative = active, usual class: inhibitors. AID 602310. Q9HC16. 0.076% of 410,000 active; note: potency is the fitted concentration of half-maximal effect; % is set by controls: 0 for no effect and ±100 for the full control effect; nearly all actives have a fitted effect of over 60% in size
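HeLa cells stably expressing Vif and C-terminally eYFP-tagged A3G, seeded overnight at 37 deg C, then exposed to compound by pintool overnight at 37 deg C. Rise in yellow fluorescence (Ex 488/Em 500-530, Acumen) marks blocked Vif-driven A3G degradation.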
PTAP TSG101 blk: blocks PTAP/TSG101 interaction to inhibit HIV-1 budding. 340,000 tested, under 10 active. Potency, µM (doses to about 115 µM), for the others: at the top dose activity change, negative = inhibition, usual class: inhibitors. Fluorescence polarization, FITC-PTAP peptide / Tsg101 binding. AID 493005. Q99816; active = well fitted inhibition curve with a large enough effect in the main read-out, with a control signal flat, not every such curve was filed as active; inconclusive = small, poorly fitted or top-dose-only effect, or effect the other way, or a change in a side signal; inactive = no such curve, though single readings can be large or run the other way; note: potency is the fitted concentration of half-maximal effect; % of control where 0% means no effect
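Tsg101 binding domain (10 uM final) was mixed with compound and a FITC-labeled PTAP peptide (50 nM final) in HEPES pH 7.5 buffer with NaCl, Tween 20, EDTA and TCEP; fluorescence polarization was read after 20 min at r.t.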
Vif-APOBEC3F blk: Vif-A3F binding inhibition | HeLa A3F-eYFP + Vif (tagged APOBEC3F with the HIV-1 protein that degrades it), YFP fluorescence increase | 0.2% of 390,000 active | Potency, µM (titrated, usually from 46.1 µM), without a hit: top-dose activity, negative = active; note: potency is the fitted concentration of half-maximal effect; % of control where 0% means no effect; nearly all actives have a fitted effect of over 65% in size
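HeLa cells stably expressing A3F-eYFP plus Vif, plated and incubated overnight at 37 deg C, then exposed to compounds overnight at 37 deg C. Blocked degradation read as raised yellow fluorescence (Ex 488/Em 500-530).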
Akt phos inh: Akt phosphorylation inhibition; Neuro2A IGF-stimulated pAkt S473 HTRF, 20 min; active compounds read low; activity change, % for hits at 50 µM; 0.32% of 360,000 active; AID 651550; in the data active = activity change below about -80%; inconclusive = mostly about -51% to -80%; note: % is set by controls: 0 for no effect and ±100 for the full control effect
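Neuro2A cells (4,500/well, DMEM with 0.5% FBS) were treated with compound at a single 50 µM final concentration, stimulated with 6 nM IGF for 20 min at 37 °C, and lysed. Phospho-Akt Ser473 was read by HTRF as 665/615 ratio ×10^4.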
12-LOX inh: inhibitors of human 12S-lipoxygenase ALOX12. purified 12hLO, xylenol orange hydroperoxide absorbance. Potency, µM (doses to about 108 µM), without a hit: at the top dose activity change, negative = inhibition, most hits filed as inhibitors. 1.1% of 580,000 active; note: potency is the fitted concentration of half-maximal effect; % is set by controls: 0 for no effect and ±100 for the full control effect
Target sequence (P18054 whole entry, looked up): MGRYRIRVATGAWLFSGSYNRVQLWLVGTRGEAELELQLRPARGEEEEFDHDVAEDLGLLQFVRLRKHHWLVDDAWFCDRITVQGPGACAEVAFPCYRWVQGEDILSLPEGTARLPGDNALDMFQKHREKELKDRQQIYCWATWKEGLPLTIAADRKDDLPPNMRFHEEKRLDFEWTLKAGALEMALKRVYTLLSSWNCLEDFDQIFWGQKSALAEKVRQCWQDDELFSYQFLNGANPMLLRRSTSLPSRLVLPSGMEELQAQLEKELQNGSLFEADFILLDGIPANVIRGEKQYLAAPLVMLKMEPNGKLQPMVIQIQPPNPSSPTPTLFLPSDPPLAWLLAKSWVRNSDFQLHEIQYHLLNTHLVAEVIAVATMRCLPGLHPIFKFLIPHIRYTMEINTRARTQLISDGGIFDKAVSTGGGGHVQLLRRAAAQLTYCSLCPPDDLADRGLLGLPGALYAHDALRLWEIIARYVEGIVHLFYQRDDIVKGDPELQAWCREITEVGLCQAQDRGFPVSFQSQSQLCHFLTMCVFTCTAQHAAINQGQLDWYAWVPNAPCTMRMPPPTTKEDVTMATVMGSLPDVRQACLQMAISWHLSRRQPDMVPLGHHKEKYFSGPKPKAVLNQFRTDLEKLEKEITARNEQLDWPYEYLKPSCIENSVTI
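Purified human 12hLO (150 nM final) in 25 mM Hepes, 0.01% Triton X-100, pH 7.0 was preincubated 15 min at room temperature with compound. Then 40 uM arachidonic acid was added, 30 min. Hydroperoxide was read by Fe-XO absorbance ratio 573/405 nm.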
S-ASM inh: inhibitors of human secretory acid sphingomyelinase; P17405; placental ASM, HMU-PC fluorogenic substrate, 60 min; Potency, µM (top dose mostly 57.5 µM), inactives show at the highest dose activity change, negative = inhibition, most hits filed as inhibitors; 0.006% of 340,000 active; note: potency is the fitted concentration of half-maximal effect
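HMU-PC0 cleavage (9 uM final) by human placental ASM, 60 min at 37 °C following 10 min compound exposure at RT; stopped at pH 10, fluorescence Ex 386/Em 447 nm.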
An asterisk follows results filed as active; i = inactive; u = inconclusive; x = not tested or not shown; ! = a repeat was not active; [ ] = dose if it differs, or a comment. Unless noted, calls come from the whole dose curve; as a rule, active = well fitted curve in the direction sought with a large enough effect; inconclusive = small, poorly fitted or top-dose-only effect, or another doubt; inactive = no such curve, though single readings can be large; an effect the other way counts as inactive or inconclusive.

SMILES	Vif-A3G inh	PTAP TSG101 blk	Vif-APOBEC3F blk	Akt phos inh	12-LOX inh	S-ASM inh
CCCOC(=O)c1c(N)n(Cc2cccs2)c2nc3ccccc3nc12	-7%	-5%	-7%	-115%*	-25%	i
COc1cc(OC)c(OC)cc1/C=C1/C(=O)NC(=O)N(Cc2ccccc2)C1=O	3%	-5%	u	i	u	7%
FC(F)(F)c1ccc(CNCCc2ccc3c(c2)OCO3)cc1	2%	-5%	-14%	i	1.8µM*	3%
COc1cccc([C@H]2CN(C(=O)c3cnc(C)cn3)[C@@H]3C4CCN(CC4)[C@H]23)c1	x	x	x	x	18%	x
Cc1cccc(CN2CCCC(C(=O)c3cccc(OC(C)C)c3)C2)n1 (centres undefined)	11%	-2%	22µM*	i	6%	2%
CCn1c(NN=O)nc2ccccc21	3%	-2%	11µM*	i	u	0%
Cc1c(CC(=O)N2CCN(C(c3ccccc3)c3ccccc3)CC2)c(=O)oc2cc(O)ccc12	x	x	x	x	6%	x
COC[C@H]1CCCN1C[C@H]1CN2CC[C@H]1C[C@@H]2CN	x	x	x	x	98%[176 µM]	x
COc1ccccc1CC(=O)N1CCN(CCc2ccccc2)CC1	-1%	0%	5%	i	-29%	4%
CC(=O)Nc1ccc(S(=O)(=O)NC[C@H]2C[C@@H]3CCN2C[C@@H]3c2cc(-c3ccc(N(C)C)cc3)nc(C)n2)cc1	x	x	x	x	-11%	x
O=C(O)CC[n+]1ccc(-c2cc[n+](CCC(=O)O)cc2)cc1	x	x	x	x	14µM*	x
CCOP(=O)(OCC)C(NC(=O)c1ccccc1)=C(Cl)Cl	-6%	-5%	-14%	i	1%	5%
O=c1[nH]c(=O)n(Cc2ccccc2Cl)c(O)c1/C=C1/C=CC=N1	u	3%	8.9µM*	i	u	-18%
COc1cccc(CN2CC[C@@H]3CN(S(C)(=O)=O)[C@@H]3C2)n1	x	x	x	x	13%	x
CN1CCC2(CC1)N1CC3(C)CN2CC(C)(C1)C3=O	x	x	x	x	-4%	x
CC=C(C)C1(CCC)C(=O)NC(=S)NC1=O	1%	-5%	u	i	32µM*	1%
COP(=S)(OC)Oc1ccc(S(=O)(=O)N(C)C)cc1	x	x	x	x	11µM*!	x
CN1CCc2nc3ccc(F)cc3c(C(N)=O)c2C1	2%	-6%	-4%	-99%*	u	0%
O=C1NC(=O)N(c2ccccc2F)C(=O)/C1=C/c1ccc(Sc2nc3ccccc3[nH]2)o1	-15%	-1%	22µM*	i	32µM*	-3%
O=C1NC(=O)N(c2ccc(Cl)cc2)C(=O)/C1=C/c1coc2ccc(O)cc2c1=O	-10%	-3%	-9%	i	u	-2%
CN(C)c1ccc(/C=C2\C(=O)NC(=O)N(CCc3ccc(F)cc3)C2=O)cc1	-4%	0%	-6%	i	16µM*	-1%
Cc1nc(-c2ccccc2)cc([C@H]2CN3CC[C@H]2C[C@@H]3CNC(=O)C2CCC2)n1	x	x	x	x	23%[176 µM]	x
O=C(Cc1ccccc1)N1CCN(CCCc2ccccc2)CC1	-4%	-6%	-6%	i	0.89µM*	5%
Cn1nc(C2CCCCC2)cc1[C@H]1CN2CC[C@H]1C[C@@H]2CN	x	x	x	x	50%[176 µM]	x
O=C1N(c2ccccn2)C[C@H]2CN(Cc3ccccc3)CCN12	x	x	x	x	4%[176 µM]	x
C=CCn1c(O)c(/C=C2/C=CC=N2)c(=O)[nH]c1=O	u	-5%	-15%	i	u	-3%
Clc1ccc(Cl)c(-c2ccc(CNC3CN4CCC3CC4)o2)c1 (centres undefined)	x	x	x	x	8.9µM*	x
COc1cc(CN2C(=O)NC(=O)C3(Cc4cc(C)ccc4N(C)C3)C2=O)cc(OC)c1 (centres undefined)	u	-3%	-17%	i	-8%	-1%
O=C1NC(=O)N(c2ccccc2)C(=O)/C1=C/c1ccc(Sc2ccccc2)o1	u	-4%	-7%	i	x	1%
